In PubChem BioAssay (Tox21):
Records with an inconclusive call do not appear. Where a call stands in place of a potency, no number is given. Activity calls are given as the source filed them. Calls come from the whole dose curve; as a rule, active = well fitted curve in the direction sought with a large enough effect in the repeat runs; inconclusive = weak or mixed curves; inactive = no such curve, though single readings can be large; an effect the other way counts as inactive or inconclusive.

Legend:
[1] = target: Cytochrome P450 2D6 (Homo sapiens) (UniProt P10635); experiment: Cytochrome P450 Family 2 Subfamily D Member 6 (CYP2D6) small molecule antagonists: luciferase reporter qHTS assay (AID 1671196); note: nearly all actives have a fitted effect of over 50% in size
Outline: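 Read-out is luminescence from luciferin formed by CYP2D6 turnover of a proluciferin substrate, recorded as relative luminescence units. Reactions ran 1 h at room temperature after NADPH regeneration solution was added.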

[2] = target: Cytochrome P450 2C19 (Homo sapiens) (UniProt P33261); experiment: Cytochrome P450 Family 2 Subfamily C Member 19 (CYP2C19) small molecule antagonists: luciferase reporter qHTS assay (AID 1671197); note: nearly all actives have a fitted effect of over 65% in size
Outline: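 Relative luminescence units recorded 20 min after the detection reagent stopped a 1 h, 37C CYP2C19 reaction on proluciferin substrate, which was started by NADPH regeneration following 10 min room-temperature compound preincubation; ketoconazole positive control.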

[3] = target: Cytochrome P450 2C9 (Homo sapiens) (UniProt P11712); experiment: Cytochrome P450 Family 2 Subfamily C Member 9 (CYP2C9) small molecule antagonists: luciferase reporter qHTS assay (AID 1671198); note: nearly all actives have a fitted effect of over 50% in size
Outline: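 P450-Glo proluciferin substrate with CYP2C9 enzyme; 10 min RT preincubation, then NADPH regeneration 1 h at 37C; luciferin detection reagent 20 min RT, luminescence in relative luminescence units.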

[4] = target: Cytochrome P450 1A2 (Homo sapiens) (UniProt P05177); experiment: Cytochrome P450 Family 1 Subfamily A Member 2 (CYP1A2) small molecule antagonists: luciferase reporter qHTS assay (AID 1671199); note: nearly all actives have a fitted effect of over 50% in size
Outline: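 P450-Glo CYP1A2, 1536-well qHTS: enzyme/proluciferin substrate + cpd (DMSO), 10 min RT; NADPH regen, 1 h RT; detection reagent, 20 min; luminescence, RLU.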

[5] = target: Voltage-gated inwardly rectifying potassium channel KCNH2 (Homo sapiens) (UniProt Q12809); experiment: Human Ether-a-go-go-Related Gene (hERG) channel small molecule antagonists: fluorescence cell-based qHTS assay (AID 1671200); note: nearly all actives have a fitted effect of over 50% in size
Outline: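 First, 1000 cells per well are seeded and cultured overnight at 37 C. Next, FluxOR II dye is loaded for 1 h at room temperature, protected from light. After 10 more minutes, stimulus is added and fluorescence is read.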

[6] = target: Cytochrome P450 3A4 (Homo sapiens) (UniProt P08684); experiment: Cytochrome P450 Family 3 Subfamily A Member 4 (CYP3A4) small molecule antagonists: luciferase reporter qHTS assay (AID 1671201); note: nearly all actives have a fitted effect of over 50% in size
Outline: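 Enzyme and proluciferin substrate are mixed with test chemicals for 10 min, then NADPH regeneration system drives turnover for 1 h at room temperature. A detection reagent halts the reaction; luminescence after 20 min gives relative activity.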
Potency is the fitted concentration of half-maximal effect.

Chain of Cytochrome P450 1A2 (Homo sapiens) (P05177 whole entry, looked up): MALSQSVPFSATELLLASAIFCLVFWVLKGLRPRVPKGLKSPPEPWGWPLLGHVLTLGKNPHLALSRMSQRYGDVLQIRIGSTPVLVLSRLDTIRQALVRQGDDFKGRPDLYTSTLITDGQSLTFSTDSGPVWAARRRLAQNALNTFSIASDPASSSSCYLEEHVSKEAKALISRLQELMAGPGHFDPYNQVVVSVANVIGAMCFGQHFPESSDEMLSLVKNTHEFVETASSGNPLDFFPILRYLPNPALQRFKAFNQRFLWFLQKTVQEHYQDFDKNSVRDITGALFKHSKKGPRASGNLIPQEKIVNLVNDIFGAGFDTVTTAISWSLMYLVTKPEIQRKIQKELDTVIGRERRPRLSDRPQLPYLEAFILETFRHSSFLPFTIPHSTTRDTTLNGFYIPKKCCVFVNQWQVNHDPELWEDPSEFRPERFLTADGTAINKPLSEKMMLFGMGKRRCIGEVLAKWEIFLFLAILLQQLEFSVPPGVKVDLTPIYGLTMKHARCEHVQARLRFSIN
Chain of Voltage-gated inwardly rectifying potassium channel KCNH2 (Homo sapiens) (Q12809 whole entry, looked up): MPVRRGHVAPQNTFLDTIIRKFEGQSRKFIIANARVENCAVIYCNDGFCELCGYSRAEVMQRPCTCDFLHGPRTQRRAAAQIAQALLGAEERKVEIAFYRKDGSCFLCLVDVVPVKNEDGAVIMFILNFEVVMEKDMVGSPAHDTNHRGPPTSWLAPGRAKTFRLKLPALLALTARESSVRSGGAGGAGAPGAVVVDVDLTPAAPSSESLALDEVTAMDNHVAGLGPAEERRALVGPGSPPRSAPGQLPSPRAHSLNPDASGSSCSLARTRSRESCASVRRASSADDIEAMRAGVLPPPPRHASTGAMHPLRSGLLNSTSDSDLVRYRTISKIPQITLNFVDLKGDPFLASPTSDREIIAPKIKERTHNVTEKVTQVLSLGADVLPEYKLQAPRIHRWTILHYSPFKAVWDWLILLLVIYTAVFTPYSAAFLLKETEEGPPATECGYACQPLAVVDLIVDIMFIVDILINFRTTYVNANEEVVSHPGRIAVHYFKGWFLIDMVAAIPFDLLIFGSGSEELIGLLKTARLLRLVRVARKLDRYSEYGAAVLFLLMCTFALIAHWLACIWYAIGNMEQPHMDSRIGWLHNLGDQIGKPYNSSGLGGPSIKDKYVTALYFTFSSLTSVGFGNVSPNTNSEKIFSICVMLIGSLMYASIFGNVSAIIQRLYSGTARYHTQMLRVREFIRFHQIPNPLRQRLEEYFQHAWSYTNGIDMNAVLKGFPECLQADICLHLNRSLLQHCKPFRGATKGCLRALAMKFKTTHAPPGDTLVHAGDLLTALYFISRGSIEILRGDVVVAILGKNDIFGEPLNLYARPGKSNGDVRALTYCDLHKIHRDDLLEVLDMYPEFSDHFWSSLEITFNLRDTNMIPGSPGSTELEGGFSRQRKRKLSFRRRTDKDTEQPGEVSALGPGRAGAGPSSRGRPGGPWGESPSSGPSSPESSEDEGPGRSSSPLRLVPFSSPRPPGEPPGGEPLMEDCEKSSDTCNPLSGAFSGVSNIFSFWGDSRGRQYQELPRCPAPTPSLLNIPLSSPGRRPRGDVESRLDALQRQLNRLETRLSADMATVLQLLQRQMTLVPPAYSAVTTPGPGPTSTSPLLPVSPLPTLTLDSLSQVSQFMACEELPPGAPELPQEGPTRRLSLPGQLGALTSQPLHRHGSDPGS
Chain of Cytochrome P450 2C19 (Homo sapiens) (P33261 whole entry, looked up): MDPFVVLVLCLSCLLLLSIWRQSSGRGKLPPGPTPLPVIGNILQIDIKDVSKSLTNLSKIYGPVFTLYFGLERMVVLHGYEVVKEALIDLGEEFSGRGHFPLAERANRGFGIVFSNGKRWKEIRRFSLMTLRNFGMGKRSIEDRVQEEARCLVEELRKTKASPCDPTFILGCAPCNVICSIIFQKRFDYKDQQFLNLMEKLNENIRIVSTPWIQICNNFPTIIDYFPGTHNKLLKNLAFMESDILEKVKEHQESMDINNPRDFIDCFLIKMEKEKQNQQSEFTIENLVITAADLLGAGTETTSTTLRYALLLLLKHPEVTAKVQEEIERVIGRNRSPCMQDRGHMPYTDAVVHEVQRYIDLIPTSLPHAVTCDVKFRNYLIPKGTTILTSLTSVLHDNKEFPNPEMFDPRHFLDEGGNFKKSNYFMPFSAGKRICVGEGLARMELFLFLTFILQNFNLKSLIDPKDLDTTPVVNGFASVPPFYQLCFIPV
Chain of Cytochrome P450 2D6 (Homo sapiens) (P10635 whole entry, looked up): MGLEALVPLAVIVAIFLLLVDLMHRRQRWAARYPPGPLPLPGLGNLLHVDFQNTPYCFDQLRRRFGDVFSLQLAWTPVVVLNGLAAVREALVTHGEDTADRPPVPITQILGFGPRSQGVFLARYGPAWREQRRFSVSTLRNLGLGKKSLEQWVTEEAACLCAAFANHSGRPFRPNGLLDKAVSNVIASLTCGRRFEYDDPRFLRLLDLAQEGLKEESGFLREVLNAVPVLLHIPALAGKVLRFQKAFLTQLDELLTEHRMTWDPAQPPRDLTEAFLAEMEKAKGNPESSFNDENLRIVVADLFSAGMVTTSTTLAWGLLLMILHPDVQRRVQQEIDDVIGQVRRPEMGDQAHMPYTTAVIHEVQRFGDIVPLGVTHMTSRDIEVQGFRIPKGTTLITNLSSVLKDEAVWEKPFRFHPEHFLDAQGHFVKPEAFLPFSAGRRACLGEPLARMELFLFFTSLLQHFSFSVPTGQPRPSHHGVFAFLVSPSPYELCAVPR
Chain of Cytochrome P450 3A4 (Homo sapiens) (P08684 whole entry, looked up): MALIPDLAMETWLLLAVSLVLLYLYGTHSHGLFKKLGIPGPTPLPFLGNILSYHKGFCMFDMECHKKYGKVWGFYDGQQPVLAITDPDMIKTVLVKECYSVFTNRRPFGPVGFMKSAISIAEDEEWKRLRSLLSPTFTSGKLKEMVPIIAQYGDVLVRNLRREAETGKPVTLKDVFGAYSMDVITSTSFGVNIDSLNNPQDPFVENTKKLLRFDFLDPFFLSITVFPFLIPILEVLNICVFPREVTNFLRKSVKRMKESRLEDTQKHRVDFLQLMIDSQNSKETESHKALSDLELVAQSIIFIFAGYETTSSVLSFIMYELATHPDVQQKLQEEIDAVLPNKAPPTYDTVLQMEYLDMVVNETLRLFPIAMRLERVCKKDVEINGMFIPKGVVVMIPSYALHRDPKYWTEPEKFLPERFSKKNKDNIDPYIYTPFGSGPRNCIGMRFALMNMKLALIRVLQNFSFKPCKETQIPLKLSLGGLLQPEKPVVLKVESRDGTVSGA
Chain of Cytochrome P450 2C9 (Homo sapiens) (P11712 whole entry, looked up): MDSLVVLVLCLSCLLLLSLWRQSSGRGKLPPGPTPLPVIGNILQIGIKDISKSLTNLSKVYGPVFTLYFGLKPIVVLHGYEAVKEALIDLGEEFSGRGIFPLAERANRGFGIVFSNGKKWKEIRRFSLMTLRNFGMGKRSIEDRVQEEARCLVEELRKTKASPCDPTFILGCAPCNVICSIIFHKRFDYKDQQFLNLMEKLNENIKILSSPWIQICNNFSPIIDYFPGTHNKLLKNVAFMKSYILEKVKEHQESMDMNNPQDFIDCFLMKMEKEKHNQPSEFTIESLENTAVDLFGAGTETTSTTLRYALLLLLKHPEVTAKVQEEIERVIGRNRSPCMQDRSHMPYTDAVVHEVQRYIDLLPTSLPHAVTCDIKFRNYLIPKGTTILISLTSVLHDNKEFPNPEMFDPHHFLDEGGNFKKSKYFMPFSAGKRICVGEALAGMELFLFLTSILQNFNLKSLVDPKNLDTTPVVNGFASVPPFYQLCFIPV

| SMILES | Potency [1] | Potency [2] | Potency [3] | Potency [4] | Potency [5] | Potency [6] |
| --- | --- | --- | --- | --- | --- | --- |
| CCCCOc1ccc(N)cc1 | 39.9 µM (active) | 28.3 µM (active) | 39.9 µM (active) | 11.2 µM (active) | inactive | – |
| FC1(F)C(F)(F)C(F)(F)C2(F)C(F)(C1(F)F)C(F)(F)C(F)(F)C1(F)C(F)(F)C(F)(F)C(F)(F)C(F)(F)C12F (stereo unspecified) | inactive | inactive | inactive | inactive | inactive | – |
| Cc1ccc(NC=O)c(C)c1 | inactive | inactive | inactive | 35.6 µM (active) | inactive | – |
| N#Cc1ccc(CC(=O)c2cccc(C(F)(F)F)c2)cc1 | 63.3 µM (active) | 20 µM (active) | 35.6 µM (active) | 25.2 µM (active) | 27.5 µM (active) | inactive |
| COc1cc(C)c(Cc2cnc(N)nc2N)cc1OC | inactive | inactive | inactive | inactive | inactive | – |
| CC(CC(C#N)(c1ccccc1)C(C)C)N(C)C (stereo unspecified) | 15.5 µM (active) | inactive | inactive | inactive | inactive | 6.92 µM (active) |
| Nc1ccc(F)cc1F | inactive | inactive | inactive | inactive | inactive | inactive |
| Cc1ccccc1CCO | inactive | inactive | inactive | inactive | inactive | inactive |
| COc1cc(CNC(=O)CCCC/C=C/C(C)C)ccc1O | 38.9 µM (active) | 9.77 µM (active) | 9.77 µM (active) | 30.9 µM (active) | inactive | – |
| O=C(O)c1ccc(O)c(O)c1 | inactive | 79.6 µM (active) | 35.5 µM (active) | 31.7 µM (active) | inactive | inactive |
| N#C[C@@H]1CC(F)(F)CN1C(=O)CNC1CC2CCC(C1)N2c1ncccn1 (stereo partly specified) | 12.6 µM (active) | 71 µM (active) | 35.6 µM (active) | inactive | inactive | – |
| c1ccc(CCNc2nc(-c3ccccc3)cs2)cc1 | 17.4 µM (active) | 2.75 µM (active) | 6.92 µM (active) | 2.29 µM (active) | inactive | – |
| CC1(C)C(=O)NC(=O)N1CO | inactive | inactive | inactive | inactive | inactive | inactive |
| CC(C)(C)N | inactive | inactive | inactive | inactive | inactive | inactive |
| C=CC(=O)OCCCCCCCCCC | inactive | inactive | inactive | inactive | inactive | – |
| Cc1ccc2ccccc2c1[N+](=O)[O-] | inactive | 79.6 µM (active) | inactive | 2.52 µM (active) | inactive | – |
| NC(=O)c1ccccc1 | inactive | inactive | inactive | inactive | inactive | inactive |
| CCOc1ccc2c(c1)C(C)CC(C)(C)N2 (stereo unspecified) | 11.2 µM (active) | 1.26 µM (active) | 14.2 µM (active) | 35.6 µM (active) | inactive | – |
| CCN(CC)CC(=O)OCC(=O)[C@@]1(O)CC[C@H]2[C@@H]3CCC4=CC(=O)CC[C@]4(C)[C@H]3[C@@H](O)C[C@@]21C | inactive | inactive | inactive | inactive | inactive | – |
| CCCN(C1CCN(C(=O)C2CCNCC2)CC1)[C@@H]1CCc2ccc(OC)cc2C1 | 10 µM (active) | inactive | inactive | inactive | – | – |
| CCCC(=O)OCCC(C)C | inactive | inactive | inactive | inactive | inactive | inactive |
| O=C1OC(=O)C2CC=CCC12 (stereo unspecified) | 35.7 µM (active) | 80 µM (active) | inactive | inactive | inactive | – |
| CC(C)(C)NCC(O)COc1ccc(NC(=O)NC2CCCCC2)cc1 (stereo unspecified) | inactive | inactive | inactive | inactive | inactive | – |

| SMILES | Potency [1] | Potency [2] | Potency [3] | Potency [4] | Potency [5] | Potency [6] |
| --- | --- | --- | --- | --- | --- | --- |
| C1CCN(CN2CCCCC2)CC1 | 7.1 µM (active) | inactive | inactive | inactive | inactive | – |
| O=C(OCCCCCOC(=O)c1ccccc1)c1ccccc1 | inactive | 56.4 µM (active) | 11.2 µM (active) | 7.96 µM (active) | inactive | inactive |
| C=CC(O)CCCCC (stereo unspecified) | inactive | inactive | inactive | inactive | inactive | inactive |
| CC/C=C/CCO | inactive | inactive | inactive | 36.2 µM (active) | inactive | inactive |
| O=C(Cl)c1cc(Cl)cc(Cl)c1 | inactive | inactive | inactive | inactive | inactive | inactive |
| C/C(=C(\CCO)SS/C(CCO)=C(\C)N(C=O)Cc1cnc(C)nc1N)N(C=O)Cc1cnc(C)nc1N | inactive | inactive | inactive | inactive | inactive | – |
| O=C(NC1CCN(CCc2c[nH]c3ccccc23)CC1)c1ccccc1 | 1.95 µM (active) | inactive | inactive | inactive | 4.77 µM (active) | – |
| CCCCCCCCCCCCN1CCOCC1 | inactive | inactive | inactive | inactive | – | – |
| CCCOC(C)=O | inactive | inactive | inactive | inactive | inactive | inactive |
| CCc1ccc(C(=O)C(C)CN2CCCCC2)cc1 (stereo unspecified) | 0.49 µM (active) | 4.9 µM (active) | inactive | inactive | inactive | – |
| C[Si](C)(C)O[Si](C)(C)O[Si](C)(C)C | inactive | inactive | inactive | inactive | inactive | inactive |
| COc1ccc(/C(C)=C/C(=O)O)c(OC)c1 | inactive | inactive | inactive | inactive | inactive | inactive |
| O=C(O)c1cc(C(=O)O)c(C(=O)O)cc1C(=O)O | inactive | inactive | inactive | inactive | inactive | inactive |
| CC1=C(C)C(=O)C(CCCCC#CCCCC#CCO)=C(C)C1=O | 15.5 µM (active) | 11 µM (active) | 6.92 µM (active) | 4.9 µM (active) | – | – |
| CCC(=O)O[C@@H]1C[C@H]2CC[C@]1(C)C2(C)C | inactive | inactive | inactive | inactive | inactive | inactive |
| Cc1nc(C)c(C)nc1C | inactive | inactive | inactive | 35.6 µM (active) | inactive | inactive |
| CC(CCl)OC(C)CCl (stereo unspecified) | inactive | inactive | inactive | inactive | inactive | inactive |
| COc1ccc(C(=O)Nc2ccccc2)cc1[N+](=O)[O-] | 40.2 µM (active) | 35.9 µM (active) | 35.9 µM (active) | 5.68 µM (active) | inactive | 35.9 µM (active) |
| Cc1ccc2c(Cl)cc(Cl)c(O)c2n1 | inactive | inactive | inactive | – | inactive | – |
| NCCOCCOCCN | 25.2 µM (active) | inactive | inactive | – | inactive | inactive |
| O=Cc1ccc(Cl)c([N+](=O)[O-])c1 | 35.6 µM (active) | 22.4 µM (active) | 71 µM (active) | 22.4 µM (active) | inactive | 71 µM (active) |
| Cc1c(Cl)cccc1[N+](=O)[O-] | inactive | inactive | inactive | inactive | inactive | inactive |
| SCCOCCOCCS | inactive | 10 µM (active) | 35.6 µM (active) | 22.4 µM (active) | inactive | 17.8 µM (active) |

| SMILES | Potency [1] | Potency [2] | Potency [3] | Potency [4] | Potency [5] | Potency [6] |
| --- | --- | --- | --- | --- | --- | --- |
| Clc1nc2ccccc2nc1Cl | 64 µM (active) | inactive | inactive | 5.09 µM (active) | inactive | inactive |
| CC(O)CN (stereo unspecified) | inactive | inactive | inactive | inactive | inactive | inactive |
| CC(=O)c1ccc(Cl)c(Cl)c1Cl | inactive | 70.9 µM (active) | inactive | 11.2 µM (active) | inactive | inactive |
| C/C=C1\[C@H]2C=C(C)C[C@]1(N)c1ccc(=O)[nH]c1C2 | inactive | inactive | inactive | inactive | inactive | inactive |
| Nc1cccc2c(=O)[nH][nH]c(=O)c12 | 5.05 µM (active) | inactive | inactive | – | – | inactive |
| CC1(C)CC(=O)CC(C)(C)N1 | inactive | inactive | inactive | inactive | inactive | inactive |
| O=[N+]([O-])c1ccccc1CCO | inactive | inactive | inactive | – | inactive | inactive |
| CCOC(=O)CC(O)(CC(=O)OCC)C(=O)OCC | inactive | 35.6 µM (active) | 8.94 µM (active) | – | inactive | – |
| CC(CN=Cc1ccccc1O)N=Cc1ccccc1O (stereo unspecified) | 35.6 µM (active) | inactive | – | 20 µM (active) | inactive | inactive |
| CC(=O)OCC(=O)[C@@]1(O)CC[C@H]2[C@@H]3CCC4=CC(=O)C=C[C@]4(C)[C@@]3(F)[C@@H](O)C[C@@]21C | inactive | inactive | – | inactive | inactive | – |
| CCCc1nc(C)c2c(=O)[nH]c(-c3cc(S(=O)(=O)N4CCN(CC)CC4)ccc3OCC)nn12 | inactive | inactive | – | inactive | inactive | – |
| O=C(c1ccc(Cl)cc1)c1ccc(Cl)cc1 | inactive | 1 µM (active) | – | 2.52 µM (active) | inactive | – |
| OCCOc1cccc(OCCO)c1 | inactive | inactive | inactive | – | inactive | inactive |
| NC(=O)c1cc[n+](CC2=C(C(=O)[O-])N3C(=O)[C@@H](NC(=O)Cc4cccs4)[C@H]3SC2)cc1 | inactive | inactive | inactive | inactive | inactive | inactive |
| COc1ccc(CN(CCN(C)C)c2ncccn2)cc1 | 0.692 µM (active) | 21.9 µM (active) | inactive | – | inactive | – |
| CC(C)C/C=C(\C=O)c1ccccc1 | inactive | 17.8 µM (active) | 35.6 µM (active) | 39.9 µM (active) | – | 35.6 µM (active) |
| C=C[Si]1(C)O[Si](C)(C=C)O[Si](C)(C=C)O[Si](C)(C=C)O1 (stereo unspecified) | inactive | 63.3 µM (active) | inactive | – | inactive | – |
| CC(C(=O)O)c1ccc2c(c1)Cc1cccnc1O2 (stereo unspecified) | inactive | inactive | inactive | inactive | inactive | inactive |
| C=CC(C)CCC=C(C)C (stereo unspecified) | inactive | inactive | inactive | – | inactive | – |
| O=C1CCCN1CCO | inactive | inactive | inactive | 39.9 µM (active) | inactive | inactive |
| CC(COc1ccccc1)NC(C)C(O)c1ccc(O)cc1 (stereo unspecified) | 0.55 µM (active) | 8.71 µM (active) | 15.5 µM (active) | 17.4 µM (active) | inactive | inactive |
